Only some compounds are listed: those with a hit (about 6.9% of all), similar ones and a draw of the others.
CSC inhib = blocks cancer stem cells; inhibition, % at 7.5 µM; hit rate 1.1% among 300,000; cancer stem cell-like cells viability, luminescence; AID 2717; in the data active = inhibition above about 75%; inconclusive = no clear call, values can overlap the other calls; tested in HMLE shEcad cells
NR3A LBD binder = modulators (binders) of human NR3A ligand-binding domain | NR3A LBD differential scanning fluorimetry, Tm shift; 0% = protein alone, 100% = glycine-bound protein | Tm shift relative to glycine control, % at 25 µM | hit rate 2.5% among 340,000 | AID 1259313;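 active = melting temperature shift of at least 10% of the positive control shift, at one fixed dose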
Mdm2 MdmX PPI = human Mdm2/MdmX binding inhibition; O15151+Q00987; SaOS-2 split-luciferase Mdm2/MdmX complementation, luminescence; inhibition, % at 8 µM; hit rate 3% among 330,000;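 active = inhibition of at least 50% at 8 µM in the primary screen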
Target sequence (O15151 whole entry, looked up): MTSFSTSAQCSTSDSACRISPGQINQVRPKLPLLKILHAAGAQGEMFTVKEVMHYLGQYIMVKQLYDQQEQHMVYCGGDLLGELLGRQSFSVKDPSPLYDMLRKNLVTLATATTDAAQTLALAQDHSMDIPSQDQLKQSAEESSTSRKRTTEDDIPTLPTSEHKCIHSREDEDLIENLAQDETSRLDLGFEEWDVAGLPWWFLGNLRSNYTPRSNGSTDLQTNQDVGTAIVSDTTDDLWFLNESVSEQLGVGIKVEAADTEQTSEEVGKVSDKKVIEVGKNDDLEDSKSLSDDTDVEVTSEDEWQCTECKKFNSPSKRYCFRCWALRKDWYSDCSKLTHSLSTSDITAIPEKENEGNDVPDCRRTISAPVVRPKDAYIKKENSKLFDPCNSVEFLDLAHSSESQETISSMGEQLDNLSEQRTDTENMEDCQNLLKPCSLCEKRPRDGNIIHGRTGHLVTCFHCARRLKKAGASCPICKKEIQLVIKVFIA
Target sequence (Q00987 whole entry, looked up): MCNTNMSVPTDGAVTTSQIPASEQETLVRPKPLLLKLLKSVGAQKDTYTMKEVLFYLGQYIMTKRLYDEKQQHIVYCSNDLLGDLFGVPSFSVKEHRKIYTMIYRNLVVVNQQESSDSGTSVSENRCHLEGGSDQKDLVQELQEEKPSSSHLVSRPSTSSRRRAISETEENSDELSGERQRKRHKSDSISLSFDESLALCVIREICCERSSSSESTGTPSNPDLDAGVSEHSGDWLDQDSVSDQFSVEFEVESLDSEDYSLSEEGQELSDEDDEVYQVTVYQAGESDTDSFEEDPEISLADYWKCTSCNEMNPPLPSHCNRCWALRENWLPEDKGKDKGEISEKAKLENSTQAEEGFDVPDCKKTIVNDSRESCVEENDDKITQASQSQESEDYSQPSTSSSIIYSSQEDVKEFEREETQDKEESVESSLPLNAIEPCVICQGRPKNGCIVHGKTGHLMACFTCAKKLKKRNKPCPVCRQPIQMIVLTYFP
MPTP inh = inhibitors of mitochondrial permeability transition pore. inhibition, % at 10 µM. hit rate 1.4% among 360,000. isolated mouse mitochondria, Ca2+ swelling absorbance, 30 min;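 active = inhibition of 50% or more, scaled per plate between neutral and stimulator controls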
SKKanGAS inh = blocks kanamycin growth of S. pyogenes SKKanGAS strain; BacTiter-Glo, 6 h; inhibition, % at 7.5 µM; hit rate 1.3% among 300,000;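 active = mean replicate score, as percent of positive control median, at least 50; inconclusive = mean below 50 but one replicate at or above 50; inactive = mean and every replicate below 50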;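 also: strain carries kanamycin resistance gene driven by streptokinase promoter and grows in 40 µg/ml kanamycin; loss of luminescence reflects streptokinase promoter inhibition or plain growth inhibition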
Beta apoptosis = beta cell apoptosis inhibition | protection from apoptosis, % (concentration not given with the values) | INS-1E cytokine-induced death, ATP luminescence, 48 h; percent of positive-control rescue, neutral wells zero | hit rate 0.8% among 300,000;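 active = Every replicate reaches about 75%, or at least half do and their mean reaches it too, limit read from the data; inconclusive = At least half of replicates reach the limit but their mean does not; inactive = Under half of replicates reach the limit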;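 also: higher means more ATP so stronger rescue from cytokine killing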
Mdm2 MdmX conf = human Mdm2/MdmX binding inhibition, confirmed; inhibition, % at 8 µM; luminescent assay; AID 489028; shares compounds with Mdm2 MdmX PPI; hit rate 55% among 10,000; in the data active = inhibition above about 40%
Full FLuc ctr = full-length luciferase inhibition in Mdm2/MdmX counter-screen | shares compounds with Mdm2 MdmX PPI | SaOS-2 full-length luciferase counterscreen, luminescence | inhibition, % at 8 µM | hit rate 77% among 6,200;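 active = mean inhibition at 8 µM reaching about 37%, which flags the compound as non-specific, limit read from the data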;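 also: p53-null SaOS-2 cells with luciferase driven by a doxycycline-inducible promoter; compound on cells about two nights before reading with doxycycline added after day one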
Of the large screens only hits and unclear results are named; the others gave an inactive call (follow-up assays come after a bar, where shown).

N/C(=N\OC(=O)CC(c1ccccc1)c1ccccc1)c1cccnc1	Mdm2 MdmX PPI 88 | Mdm2 MdmX conf 64 | Full FLuc ctr 100
CC(C)CCC(O)(CCC(C)C)C(=O)NN1CCCCC1	none (no result: CSC inhib)
CCN(CC)CCn1c2c(c(SCC(=O)Nc3nc(C)cs3)nc1=O)CCC2	Mdm2 MdmX PPI 52 | Mdm2 MdmX conf inactive
N#C/C(=C/c1ccc(N2CCCCC2)o1)c1cccc(F)c1	none (no result: Beta apoptosis)
O=C(O)c1ccc2ncc(NC(=O)c3ccc(F)cc3)c(=O)n2c1	none
CCC(C)Sc1ccc(-c2nc3ccccn3c2NCc2ccccc2)cc1OC (stereo not drawn)	none (no result: SKKanGAS inh)
Cc1ccc2c(c1)nc(-n1nc(C)cc1C)c1nnnn12	none
CN1OC[C@@H]2CN(Cc3ccc(Cl)cc3)[C@H](c3ccc(-n4ccnc4)cc3)C[C@@H]21	none (no result: CSC inhib, NR3A LBD binder, Mdm2 MdmX PPI, SKKanGAS inh, Beta apoptosis)
COc1ccc(-c2csc(NC(C)c3nc4cc(Cl)c(Cl)cc4n3CCCO)n2)cc1 (stereo not drawn)	Mdm2 MdmX PPI 59.2 | Mdm2 MdmX conf inactive
COc1cccc(-c2nnc3sc(C4CCCCC4)nn23)c1	Mdm2 MdmX PPI 85 | Mdm2 MdmX conf 78 | Full FLuc ctr inactive
COCCn1c(C)cc(C2=NNC(=Nc3ccccc3F)SC2)c1C	Mdm2 MdmX PPI 73 | Mdm2 MdmX conf 88 | Full FLuc ctr inactive
Cc1ccc2nc(-c3ccncc3)c(Nc3ccccc3)n2c1	none
Cn1c2ccccc2c(=O)c2c(=O)n(-c3ccccc3)c(-c3ccc(C(C)(C)C)cc3)nc21	Mdm2 MdmX PPI 88.8 | Mdm2 MdmX conf 78.6 | Full FLuc ctr 54.6
N#C/C(=C/c1cn(CC(=O)O)c2ccccc12)C(=O)Nc1ccccc1	Mdm2 MdmX PPI 51 | Mdm2 MdmX conf inactive
COc1ccc(-c2nc(NC(=O)c3ccc(OCC(=O)Nc4ccc(F)cc4)c(OC)c3)sc2C)cc1	NR3A LBD binder 10.7, Mdm2 MdmX PPI 60.8 | Mdm2 MdmX conf 45.6 | Full FLuc ctr 58.1
COc1ccccc1NC(=O)c1ccc(CN(c2cc(Cl)ccc2C)S(=O)(=O)c2ccccc2)cc1	Mdm2 MdmX PPI 60.9 | Mdm2 MdmX conf inactive
COc1ccc(Cc2c(-c3ccco3)nc3ccc(Cl)cn23)c(C)c1	none (no result: CSC inhib, NR3A LBD binder, Mdm2 MdmX PPI, SKKanGAS inh, Beta apoptosis)
O=C(COC(=O)c1ccc(OC(F)F)cc1)NCCNC(=O)COC(=O)c1ccc(OC(F)F)cc1	none
CCOC(=O)C1=C(C)N=c2s/c(=C/c3cccc([N+](=O)[O-])c3O)c(=O)n2C1c1cc(OC)c(OC)c(OC)c1 (stereo not drawn)	Mdm2 MdmX PPI 52 | Mdm2 MdmX conf inactive
CCCC(C)(C)C(=O)N1CCC1(C)C(=O)NS(=O)(=O)c1ccccc1Cl (stereo not drawn)	none (no result: CSC inhib, NR3A LBD binder, Mdm2 MdmX PPI, SKKanGAS inh, Beta apoptosis)
CCc1c(C)sc(NC(=O)c2cc(-c3cc(OC)ccc3OC)on2)c1C#N	Mdm2 MdmX PPI 96.8 | Mdm2 MdmX conf 45.9 | Full FLuc ctr 67.9
O=C(NCc1cccnc1)C(=O)N/N=C/c1ccccc1[N+](=O)[O-]	none
COc1ccccc1C(=O)Nc1ccccc1SC(=O)c1ccccc1OC	Mdm2 MdmX PPI 63 | Mdm2 MdmX conf inactive | Full FLuc ctr 90
CCOCCCN(Cc1ccco1)C(=O)c1cc2c(=O)[nH]c3ccc(C)cc3c2s1	Mdm2 MdmX PPI 56 (no result: CSC inhib) | Mdm2 MdmX conf inactive
CCN(CC)Cc1ccc(NC(=O)c2sc3cc(Cl)ccc3c2Cl)cc1	CSC inhib 100.5, Mdm2 MdmX PPI 55.1 | Mdm2 MdmX conf inactive
COC(=O)c1ccc(C)c(NC(=O)CCSc2ccccc2)c1	none
COC(=O)c1sc(NC(=S)NC(=O)c2ccc(F)cc2)nc1C	none (no result: NR3A LBD binder, MPTP inh)
CSc1ccc(S(=O)(=O)NCC(=O)OCC(=O)N2CC(C)CC(C)C2)cc1[N+](=O)[O-] (stereo not drawn)	none
COc1ccc(C(=O)NC(=S)NC(C)C)cc1Br	none
COc1ccc(Cl)cc1C(Nc1cccnc1)c1ccc2cccnc2c1O (stereo not drawn)	Mdm2 MdmX PPI 67, SKKanGAS inh 69 (no result: Beta apoptosis) | Mdm2 MdmX conf 63 | Full FLuc ctr 44

Screening results deposited in PubChem by several laboratories.
